# Screens: PubChem BioAssay, National Center for Advancing Translational Sciences (NCATS)
# This excerpt belongs to a sample that is enriched for hits.
# PGK inhibitor: blocks T. brucei phosphoglycerate kinase; actives 0.043% (n = 380,000); PGK/GAPDH coupled, Kinase-Glo luminescence, 60 min; AID 602233; Potency, µM (highest dose often 57.5 µM), without a hit: at the top dose activity change, negative = inhibition, hits mostly inhibitors; further: potency means the concentration at half of the fitted maximal effect; nearly all actives have a fitted effect of over 60% in size
#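 Recombinant glycosomal PGK reaction used 1,3-bisphosphoglycerate generated in-well by GAPDH (100nM final) in 100mM TEA pH 7.6, 5mM MgCl2, 0.01% Tween-20. After 60 minutes at room temperature, ATP was read by Kinase-Glo Plus luminescence end-point.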
# Pin1 inh: human Pin1 inhibition; Q13526; Pin1 FP peptide displacement, HiFluor488, 10 min; Potency, µM (doses to about 115 µM), for the others: at the highest dose activity, negative = inhibition, actives largely listed as inhibitors; actives 0.009% (n = 390,000); AID 504891; active means well fitted inhibition curve with a large enough effect in the polarisation, with a control signal flat, not every such curve was filed as active; inconclusive means small, poorly fitted or top-dose-only effect, or effect the other way, or a change in a side signal; inactive means no such curve, though single readings can be large or run the other way; the % refers to the polarisation; further: potency means the concentration at half of the fitted maximal effect
# Target sequence (Q13526 whole entry, looked up): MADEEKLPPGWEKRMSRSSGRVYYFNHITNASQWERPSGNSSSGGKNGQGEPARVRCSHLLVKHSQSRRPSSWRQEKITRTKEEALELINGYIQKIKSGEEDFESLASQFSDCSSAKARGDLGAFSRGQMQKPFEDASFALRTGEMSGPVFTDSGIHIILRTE
# PI5P4K alpha inh: inhibitors of human PI5P4K alpha. P48426. PI5P4Kalpha enzyme, ADP-Glo luminescence, 60 min; active compounds read low. max response, %. actives 1.2% (n = 330,000); active means max response of -50% or lower; inconclusive means between -30% and -50%; inactive means -30% or higher; further: value at the top dose of about 77 µM
#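 Human PI5P4Kalpha with substrate in 0.038 M HEPES pH 7.4, 0.28 mM EGTA, 0.1% CHAPS, 5% DMSO; reaction started with 5 microM ATP (final), 60 min at room temperature. ADP formed read by ADP-Glo luminescence.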
# PI4K2A inh: PI4K2A (human) kinase inhibition | Q9BTU6 | purified PI4K2A, ADP-Glo luminescence, 1 h; active compounds read low | activity change, negative = inhibition, % at 76.9 µM | actives 0.13% (n = 420,000) | AID 1346378; in the data active means activity change below about -50%; inconclusive means mostly about -30% to -49%;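 further: -100% = wells without enzyme as full effect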
#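 Compounds are screened against recombinant PI4K2A using PI as substrate and ATP, the latter dispensed at 300 microM. Reactions run one hour at ambient temperature before ADP-Glo detection; full inhibition defined by wells lacking enzyme.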
# Tb PFK inh: T. brucei PFK enzyme inhibition | T. brucei PFK, ADP-Glo luminescence | Potency, µM (top dose mostly 57.5 µM), for the others: at the top dose activity, negative = inhibition, usual class: inhibitors | actives 0.17% (n = 330,000) | AID 485367;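 further: potency means the concentration at half of the fitted maximal effect; 0% = uninhibited 1x PFK enzyme wells and -100% = no-enzyme wells; nearly all actives have a fitted effect of over 60% in size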
#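 PFK 1.25 nM, F6P 0.5 mM, ATP 0.1 mM, 0.1 M TEA pH 8.0, 5 mM MgCl2, 0.01% Tween20, 0.1% BSA; 45 min RT. ADP-Glo readout. qHTS titration up to 57 uM; curves fitted, compounds curve-classed.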
# ADP-Glo counter: counter-screen for PI5P4K inhibitors: ADP-Glo detection interference, no enzyme. AID 743285. 1,100 tested, under 10 active. shares compounds with PI5P4K alpha inh. Potency, µM (highest dose often 76.9 µM), inactives show top-dose activity change, negative = inhibition, most hits filed as inhibitors. ADP-Glo detection counter-screen, luciferase luminescence, no enzyme
# * = called active by the depositor; i = inactive; u = inconclusive; x = no result shown; [ ] = remark or other dose. Unless noted, the call rests on the fitted dose curve; in most records, active means well fitted curve in the direction sought with a large enough effect; inconclusive means small, poorly fitted or top-dose-only effect, or another doubt; inactive means no such curve, though single readings can be large; an effect the other way counts as inactive or inconclusive. Unless noted, on the % scale 0 is the no-effect control and ±100 the full control effect.
SMILES,PGK inhibitor,Pin1 inh,PI5P4K alpha inh,PI4K2A inh,Tb PFK inh,ADP-Glo counter
NC(=O)COC(=O)c1ccc(Cl)c(S(=O)(=O)N2CCCCCC2)c1,-9%,-13%,-1,0,-3%,x
O=S(=O)(Nc1nc(-c2ccccc2)cs1)c1cc(Cl)ccc1Cl,-6%,u,-51*,5,0%,-2%
CCn1c2ccccc2c2cc(/C=N/n3cn[nH]c3=S)ccc21,-10%,-2%,x,-1,-25%,x
Cc1oc2ccc(OCc3ccccc3Cl)cc2c1C(=O)O,1%,1%,-61*,0,3%,-5%
COc1cc2nc(SCc3ccc(C)cc3)n3nc(CCn4nc(C)cc4C)nc3c2cc1OC,-2%,-7%,x,-1,x,x
Cc1ccc(-c2ccc(CN3C(C)C(=O)N(Cc4cn(Cc5ccco5)nn4)CCS3(=O)=O)cc2)c(C)c1 (stereo unspecified),x,x,-53*,-4,x,-2%
CC(=O)C(C)n1c(CN2CCN(C(=O)c3ccco3)CC2)nc2c1c(=O)n(C)c(=O)n2C (stereo unspecified),-2%,-16%,0,-2,1%,x
CCOC(=O)CCCCCC(=O)Nc1ccc2c(c1)C(=O)N([C@H](C)CO)C[C@@H](C)[C@H](CN(C)Cc1ccc3c(c1)OCO3)O2,-6%,-6%,-2,0,4%,x
Cc1ccc(C)c(NC(=O)CN(C)C(=O)c2cccc(-n3cccc3)c2)c1,u,-24%,-60*,-6,u,-1%
CC(C)Cc1ccc(CN2C(C)C(=O)N(Cc3cn(Cc4ccco4)nn3)CCS2(=O)=O)cc1 (stereo unspecified),x,x,-64*,-17,x,-4%
CCS(=O)(=O)N1Cc2ccccc2CC1C(=O)Nc1nnc(SCc2ccc(C#N)cc2)s1 (stereo unspecified),-6%,30%,-57*,-11,2%,5%
O=C(CSc1n[nH]c(-c2ccncc2)n1)c1ccccc1,-2%[11.5 µM],2%,x,0,0%,x
CC(C)c1cc(=O)n2[nH]c(SCc3ccccc3Cl)nc2n1,-3%,0%,-5,-4,-25%,x
CC1(C)CC(=O)C2=C(C1)N(CCN1CCOCC1)C1=C(C(=O)CC(C)(C)C1)C2c1ccc(Cl)cc1,-8%,1%,1,-23,5%,x
O=c1cc(O)c2sc(Nc3ccc(F)cc3)nc2[nH]1,i,31%,-83*,-12,13%,2%
COc1ccc(-c2nnc(SCC(=O)Nc3c(C)cccc3C)nc2-c2ccc(OC)cc2)cc1,-2%,u,x,-3,x,x
COc1ccc(CNc2ccc3c(c2)nc(C)n3C)cc1OC,0%,-9%,1,-6,1%,x
Nc1nc(N)c2cc(Sc3ccc4ccccc4c3)ccc2n1,i,5%,-51*,-9,-2%,0%
COc1ccccc1N1CCN(C(=O)c2ccc(C(C)(C)C)cc2)CC1,i,-19%,-62*,-4,-9%,-6%
COc1ccccc1NC(=O)CSc1nc2ccccc2c(=O)n1CCNC(C)=O,3%,-8%,x,-2,-1%,x
COc1cccc(C=Nc2ccc(N3CCOCC3)cc2)c1O,-11%,16%,5,-26,3%,x
CCN1C(=O)/C(=C/c2c(C)nn(C)c2C)SC1=S,i,u,x,0,-12%,x
O=C(COc1ccc(Cl)cc1Cl)NN=C1CCCCC1,-5%,-3%,13,0,u,x
O=C(Nc1cccc(S(=O)(=O)N2CCOCC2)c1)c1c2c(nc3ccccc13)CCC2,-15%,u,-64*,-23,14%,-2%
O=C(Cc1cccs1)NCCc1csc(-c2ccccc2)n1,-7%,0%,-60*,-2,-12%,1%
COc1ccc(CCCC(=O)NC2CCCCC2)cc1,-10%,-4%,x,0,-1%,x
COc1cc(SC)ccc1C(=O)OC1CCOC1=O (stereo unspecified),3%,-1%,0,-1,-4%,x
COc1ccc(NC(=O)c2cc(-c3ccco3)nc3ccccc23)cc1S(=O)(=O)N1CCOCC1,-8%,-19%,-59*,-28,0%,-10%
Cc1ccc(NC2Sc3ccccc3NC2=O)cc1 (stereo unspecified),-7%,-2%,-63*,-4,u,-1%
N#CC1=C2SCN(c3ccccc3)CN2C(=O)CC1c1cccs1 (stereo unspecified),1%,-8%,-73*,-7,-15%,-8%
